# From publication PMC7862700, “An all-to-all approach to the identification of sequence-specific readers for epigenetic DNA modifications on cytosine”
# Key:
# Test in all cases: DAPPL (digital affinity profiling via proximity ligation, sequencing); 10 mM Tris-HCl pH 7.5, 50 mM NaCl, 1 mM DTT, 4% glycerol, room temperature, 30 min; GST-TFs on glutathione beads, 16-mer random dsDNA library, 0.1% formaldehyde crosslink after washing; high values mean tight binding
# [1] = biological target: T1, FLI1 (Homo sapiens, UniProt Q01543 1-452); settings: protein: recombinant; tags: N-terminal GST; dsDNA, one strand shown
# T1 sequence: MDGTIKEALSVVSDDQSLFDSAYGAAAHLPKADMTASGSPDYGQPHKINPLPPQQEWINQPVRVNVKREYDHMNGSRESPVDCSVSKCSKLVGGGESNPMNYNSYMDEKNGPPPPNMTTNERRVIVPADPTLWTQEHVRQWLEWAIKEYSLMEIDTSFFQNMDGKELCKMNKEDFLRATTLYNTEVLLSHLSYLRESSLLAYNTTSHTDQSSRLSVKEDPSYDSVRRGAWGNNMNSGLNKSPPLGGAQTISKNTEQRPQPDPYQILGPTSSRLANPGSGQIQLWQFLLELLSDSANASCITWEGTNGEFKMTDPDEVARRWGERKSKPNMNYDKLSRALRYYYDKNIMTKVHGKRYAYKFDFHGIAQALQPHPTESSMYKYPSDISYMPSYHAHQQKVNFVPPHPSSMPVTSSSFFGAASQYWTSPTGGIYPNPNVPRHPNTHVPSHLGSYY
# In short: (§1)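 Sequencing on an Illumina NextSeq500 followed washing, crosslinking with 0.1% formaldehyde, proximity ligation (BsaI/T4 ligase, 1 h, 37 °C) and PCR amplification of pools that had been incubated for 30 min at room temperature with 200 nmole of a random double-stranded 16-mer DNA library in Tris/NaCl/DTT/glycerol buffer. Each pool held DNA-barcoded human transcription factors, expressed in yeast as GST fusions and captured on glutathione beads, plus a tag-only sample. Binding signal is a hexamer's read frequency for a factor divided by its frequency in the tag-only sample.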
# [2] = biological target: T2, ELK1 (Homo sapiens, UniProt P19419 1-428); settings: protein: recombinant; tags: N-terminal GST; dsDNA, one strand shown
# T2 sequence: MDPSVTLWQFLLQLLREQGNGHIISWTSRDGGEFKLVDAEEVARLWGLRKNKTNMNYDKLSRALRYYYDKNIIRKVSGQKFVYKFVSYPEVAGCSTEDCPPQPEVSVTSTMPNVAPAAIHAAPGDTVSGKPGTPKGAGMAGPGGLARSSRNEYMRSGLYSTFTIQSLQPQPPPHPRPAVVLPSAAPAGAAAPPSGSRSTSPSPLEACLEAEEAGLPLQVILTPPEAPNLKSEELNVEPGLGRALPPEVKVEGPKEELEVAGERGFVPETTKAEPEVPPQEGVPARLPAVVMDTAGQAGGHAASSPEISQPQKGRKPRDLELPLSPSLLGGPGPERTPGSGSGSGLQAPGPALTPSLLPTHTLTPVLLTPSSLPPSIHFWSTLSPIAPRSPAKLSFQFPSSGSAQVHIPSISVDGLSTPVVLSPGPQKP
# In short: as §1
# [3] = biological target: T3, GABPA (Homo sapiens, UniProt Q06546 1-454); settings: protein: recombinant; tags: N-terminal GST; dsDNA, one strand shown
# T3 sequence: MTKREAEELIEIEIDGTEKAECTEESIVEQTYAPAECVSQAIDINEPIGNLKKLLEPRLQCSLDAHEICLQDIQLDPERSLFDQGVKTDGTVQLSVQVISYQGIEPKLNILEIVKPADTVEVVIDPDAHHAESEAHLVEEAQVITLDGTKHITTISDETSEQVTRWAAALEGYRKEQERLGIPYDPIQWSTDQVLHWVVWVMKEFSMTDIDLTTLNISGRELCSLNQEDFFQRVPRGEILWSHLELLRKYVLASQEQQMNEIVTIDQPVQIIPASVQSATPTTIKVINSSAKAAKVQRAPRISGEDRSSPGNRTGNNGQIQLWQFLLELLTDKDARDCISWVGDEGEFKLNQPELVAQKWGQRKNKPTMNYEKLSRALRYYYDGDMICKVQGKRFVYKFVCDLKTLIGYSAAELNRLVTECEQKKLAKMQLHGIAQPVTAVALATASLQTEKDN
# In short: as §1
# [4] = biological target: T4, ERG (Homo sapiens, UniProt P11308 1-479); settings: protein: recombinant; tags: N-terminal GST; dsDNA, one strand shown
# T4 sequence: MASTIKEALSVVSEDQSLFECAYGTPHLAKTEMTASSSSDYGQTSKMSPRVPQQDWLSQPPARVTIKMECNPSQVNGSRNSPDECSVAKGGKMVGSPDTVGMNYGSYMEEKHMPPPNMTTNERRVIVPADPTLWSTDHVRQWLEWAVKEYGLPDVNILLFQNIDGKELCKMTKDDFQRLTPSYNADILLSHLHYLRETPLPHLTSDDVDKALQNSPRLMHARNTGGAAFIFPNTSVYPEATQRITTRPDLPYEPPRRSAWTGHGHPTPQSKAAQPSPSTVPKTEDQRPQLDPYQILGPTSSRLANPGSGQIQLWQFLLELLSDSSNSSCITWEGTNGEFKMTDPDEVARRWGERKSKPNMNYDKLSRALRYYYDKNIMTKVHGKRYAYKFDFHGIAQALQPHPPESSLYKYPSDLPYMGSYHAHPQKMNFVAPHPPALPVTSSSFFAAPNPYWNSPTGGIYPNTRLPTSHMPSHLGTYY
# In short: as §1
# [5] = biological target: ELF1 (Homo sapiens, UniProt P32519 1-619); settings: protein: recombinant; tags: N-terminal GST; dsDNA, one strand shown
# In short: as §1
# [6] = biological target: T5, EHF (Homo sapiens, UniProt Q9NZC4 1-300); settings: protein: recombinant; tags: N-terminal GST; dsDNA, one strand shown
# T5 sequence: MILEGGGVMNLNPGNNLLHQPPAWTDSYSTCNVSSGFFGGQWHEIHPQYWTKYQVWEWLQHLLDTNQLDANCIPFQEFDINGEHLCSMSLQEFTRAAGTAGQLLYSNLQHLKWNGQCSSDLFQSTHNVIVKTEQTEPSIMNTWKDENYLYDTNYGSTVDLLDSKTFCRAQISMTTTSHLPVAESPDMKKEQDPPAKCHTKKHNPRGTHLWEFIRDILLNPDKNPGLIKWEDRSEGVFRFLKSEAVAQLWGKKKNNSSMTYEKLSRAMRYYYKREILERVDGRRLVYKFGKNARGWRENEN
# In short: as §1
# [7] = biological target: SPI1 (Homo sapiens, UniProt P17947 1-270); settings: protein: recombinant; tags: N-terminal GST; dsDNA, one strand shown
# In short: as §1
# [8] = biological target: SPIB (Homo sapiens, UniProt Q01892 1-262); settings: protein: recombinant; tags: N-terminal GST; dsDNA, one strand shown
# In short: as §1
# [9] = biological target: T6, ELK3 (Homo sapiens, UniProt P41970 1-407); settings: protein: recombinant; tags: N-terminal GST; dsDNA, one strand shown
# T6 sequence: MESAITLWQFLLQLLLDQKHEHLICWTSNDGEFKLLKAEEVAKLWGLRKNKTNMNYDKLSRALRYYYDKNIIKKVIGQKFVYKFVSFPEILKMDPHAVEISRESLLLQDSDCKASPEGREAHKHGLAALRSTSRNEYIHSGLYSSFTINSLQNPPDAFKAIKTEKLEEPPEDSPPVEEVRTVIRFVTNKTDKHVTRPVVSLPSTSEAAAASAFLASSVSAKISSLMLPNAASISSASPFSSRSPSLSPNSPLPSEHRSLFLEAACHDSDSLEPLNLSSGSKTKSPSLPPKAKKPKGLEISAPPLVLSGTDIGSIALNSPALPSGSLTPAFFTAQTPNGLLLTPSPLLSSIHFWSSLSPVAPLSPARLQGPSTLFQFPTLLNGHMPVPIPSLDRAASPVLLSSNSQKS
# In short: as §1
# [10] = biological target: T7, FEV (Homo sapiens, UniProt Q99581 1-238); settings: protein: recombinant; tags: N-terminal GST; dsDNA, one strand shown
# T7 sequence: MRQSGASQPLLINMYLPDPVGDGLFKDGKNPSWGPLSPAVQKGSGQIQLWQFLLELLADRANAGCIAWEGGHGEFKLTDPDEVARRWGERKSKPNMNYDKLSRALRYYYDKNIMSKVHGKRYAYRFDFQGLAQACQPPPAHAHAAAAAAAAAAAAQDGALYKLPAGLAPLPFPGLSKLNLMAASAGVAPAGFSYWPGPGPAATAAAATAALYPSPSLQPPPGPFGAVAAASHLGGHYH
# In short: as §1
# [11] = biological target: ETV5 (Homo sapiens, UniProt P41161 1-510); settings: protein: recombinant; tags: N-terminal GST; dsDNA, one strand shown
# In short: as §1
# [12] = biological target: HSF1 (Homo sapiens, UniProt Q00613 1-529); settings: protein: recombinant; tags: N-terminal GST; chain copies: 3; dsDNA, one strand shown
# In short: as §1
# [13] = biological target: T8, SPIC (Homo sapiens, UniProt Q8N5J4 1-248); settings: protein: recombinant; tags: N-terminal GST; dsDNA, one strand shown
# T8 sequence: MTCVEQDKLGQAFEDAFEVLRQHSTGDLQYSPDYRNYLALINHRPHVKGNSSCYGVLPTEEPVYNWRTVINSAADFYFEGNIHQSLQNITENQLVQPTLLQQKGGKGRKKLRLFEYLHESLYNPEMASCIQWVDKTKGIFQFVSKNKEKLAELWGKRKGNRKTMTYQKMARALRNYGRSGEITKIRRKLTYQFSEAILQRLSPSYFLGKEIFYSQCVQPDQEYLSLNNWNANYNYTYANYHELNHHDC
# In short: as §1
# [14] = biological target: ELF4 (Homo sapiens, UniProt Q99607 1-663); settings: protein: recombinant; tags: N-terminal GST; dsDNA, one strand shown
# In short: as §1
# [15] = biological target: T9, ELK4 (Homo sapiens, UniProt P28324-2 1-405); settings: protein: recombinant; tags: N-terminal GST; dsDNA, one strand shown
# T9 sequence: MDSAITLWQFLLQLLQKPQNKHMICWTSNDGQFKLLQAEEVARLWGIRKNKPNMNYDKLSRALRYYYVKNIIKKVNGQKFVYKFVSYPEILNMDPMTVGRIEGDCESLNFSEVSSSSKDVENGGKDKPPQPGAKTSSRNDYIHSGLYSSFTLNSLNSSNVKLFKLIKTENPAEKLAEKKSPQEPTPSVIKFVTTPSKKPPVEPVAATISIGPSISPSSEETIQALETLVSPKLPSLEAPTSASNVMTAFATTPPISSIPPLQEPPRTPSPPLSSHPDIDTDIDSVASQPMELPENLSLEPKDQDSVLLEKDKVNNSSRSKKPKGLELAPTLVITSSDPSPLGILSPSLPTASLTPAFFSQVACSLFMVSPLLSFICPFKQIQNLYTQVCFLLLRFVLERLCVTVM
# In short: as §1
# [16] = biological target: T10, ETV2 (Homo sapiens, UniProt O00321 1-342); settings: protein: recombinant; tags: N-terminal GST; dsDNA, one strand shown
# T10 sequence: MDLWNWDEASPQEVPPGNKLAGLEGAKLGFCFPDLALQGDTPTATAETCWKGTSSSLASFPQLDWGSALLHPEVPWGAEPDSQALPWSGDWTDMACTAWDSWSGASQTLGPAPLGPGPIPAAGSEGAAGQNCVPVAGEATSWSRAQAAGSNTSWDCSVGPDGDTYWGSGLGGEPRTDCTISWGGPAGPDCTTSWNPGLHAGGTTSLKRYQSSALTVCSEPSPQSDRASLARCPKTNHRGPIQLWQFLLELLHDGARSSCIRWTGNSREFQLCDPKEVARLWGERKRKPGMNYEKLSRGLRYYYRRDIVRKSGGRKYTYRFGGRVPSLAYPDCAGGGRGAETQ
# In short: as §1
# [17] = biological target: T11, ELF3 (Homo sapiens, UniProt P78545 1-371); settings: protein: recombinant; tags: N-terminal GST; dsDNA, one strand shown
# T11 sequence: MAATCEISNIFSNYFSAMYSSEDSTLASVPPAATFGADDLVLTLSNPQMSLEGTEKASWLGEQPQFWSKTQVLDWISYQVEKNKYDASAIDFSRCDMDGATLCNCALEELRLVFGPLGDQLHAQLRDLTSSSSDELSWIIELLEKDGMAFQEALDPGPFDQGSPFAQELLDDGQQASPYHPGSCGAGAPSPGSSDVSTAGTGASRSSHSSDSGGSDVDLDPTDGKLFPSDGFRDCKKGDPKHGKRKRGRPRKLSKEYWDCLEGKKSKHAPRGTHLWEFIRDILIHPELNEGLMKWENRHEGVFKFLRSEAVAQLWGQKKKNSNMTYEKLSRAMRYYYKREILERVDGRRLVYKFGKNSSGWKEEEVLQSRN
# In short: as §1
# [18] = biological target: CRX (Homo sapiens, UniProt O43186 1-299); settings: protein: recombinant; tags: N-terminal GST; dsDNA, one strand shown
# In short: as §1
# [19] = biological target: ETV1 (Homo sapiens, UniProt P50549 1-477); settings: protein: recombinant; tags: N-terminal GST; dsDNA, one strand shown
# In short: as §1
# Chain of HSF1 (Q00613 whole entry): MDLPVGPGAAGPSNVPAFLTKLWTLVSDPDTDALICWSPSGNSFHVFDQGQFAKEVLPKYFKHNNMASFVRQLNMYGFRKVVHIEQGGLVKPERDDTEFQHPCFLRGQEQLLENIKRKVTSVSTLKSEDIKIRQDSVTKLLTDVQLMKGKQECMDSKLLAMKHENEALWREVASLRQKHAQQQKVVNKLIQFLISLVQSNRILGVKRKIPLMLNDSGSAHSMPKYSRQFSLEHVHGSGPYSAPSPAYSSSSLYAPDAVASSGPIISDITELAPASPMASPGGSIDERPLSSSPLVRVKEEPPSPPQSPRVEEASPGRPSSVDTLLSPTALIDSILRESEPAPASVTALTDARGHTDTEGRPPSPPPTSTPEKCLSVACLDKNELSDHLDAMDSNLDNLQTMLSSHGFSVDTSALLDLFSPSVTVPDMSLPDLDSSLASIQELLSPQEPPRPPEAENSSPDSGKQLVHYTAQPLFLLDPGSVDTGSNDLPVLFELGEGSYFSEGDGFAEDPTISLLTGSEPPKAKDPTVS
# Chain of CRX (O43186 whole entry): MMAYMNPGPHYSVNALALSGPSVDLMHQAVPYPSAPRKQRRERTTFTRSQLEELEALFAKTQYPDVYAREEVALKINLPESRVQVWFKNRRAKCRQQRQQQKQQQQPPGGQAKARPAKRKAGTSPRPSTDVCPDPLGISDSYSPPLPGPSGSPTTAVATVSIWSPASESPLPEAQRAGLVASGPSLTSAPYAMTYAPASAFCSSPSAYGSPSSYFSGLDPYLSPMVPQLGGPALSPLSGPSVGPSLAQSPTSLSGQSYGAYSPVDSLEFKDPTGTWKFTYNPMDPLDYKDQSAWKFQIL
# Chain of SPIB (Q01892 whole entry): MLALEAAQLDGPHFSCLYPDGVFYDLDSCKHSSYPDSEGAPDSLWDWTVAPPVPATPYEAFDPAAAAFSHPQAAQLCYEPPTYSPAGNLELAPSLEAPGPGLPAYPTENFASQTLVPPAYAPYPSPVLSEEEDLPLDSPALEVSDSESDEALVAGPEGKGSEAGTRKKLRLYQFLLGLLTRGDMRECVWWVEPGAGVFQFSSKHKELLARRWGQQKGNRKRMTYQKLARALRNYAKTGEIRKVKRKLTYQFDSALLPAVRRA
# Chain of ELF4 (Q99607 whole entry): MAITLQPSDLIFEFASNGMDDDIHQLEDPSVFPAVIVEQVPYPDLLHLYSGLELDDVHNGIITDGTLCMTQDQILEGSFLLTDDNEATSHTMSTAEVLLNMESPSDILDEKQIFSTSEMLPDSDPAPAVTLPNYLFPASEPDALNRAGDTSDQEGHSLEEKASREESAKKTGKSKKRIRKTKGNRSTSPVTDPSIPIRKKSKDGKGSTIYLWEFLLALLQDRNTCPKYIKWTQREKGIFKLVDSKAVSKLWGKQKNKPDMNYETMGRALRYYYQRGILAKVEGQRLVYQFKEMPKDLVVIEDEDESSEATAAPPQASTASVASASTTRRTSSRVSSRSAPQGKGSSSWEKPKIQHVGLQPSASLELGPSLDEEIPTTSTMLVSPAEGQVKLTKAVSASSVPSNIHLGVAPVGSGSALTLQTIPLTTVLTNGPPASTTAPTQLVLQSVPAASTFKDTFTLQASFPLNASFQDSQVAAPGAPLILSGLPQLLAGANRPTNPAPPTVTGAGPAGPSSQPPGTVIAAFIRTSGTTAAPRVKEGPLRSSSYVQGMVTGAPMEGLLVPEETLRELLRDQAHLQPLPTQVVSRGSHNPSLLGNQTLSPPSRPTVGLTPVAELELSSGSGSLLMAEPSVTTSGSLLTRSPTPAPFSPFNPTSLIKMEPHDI
# Chain of ETV5 (P41161 whole entry): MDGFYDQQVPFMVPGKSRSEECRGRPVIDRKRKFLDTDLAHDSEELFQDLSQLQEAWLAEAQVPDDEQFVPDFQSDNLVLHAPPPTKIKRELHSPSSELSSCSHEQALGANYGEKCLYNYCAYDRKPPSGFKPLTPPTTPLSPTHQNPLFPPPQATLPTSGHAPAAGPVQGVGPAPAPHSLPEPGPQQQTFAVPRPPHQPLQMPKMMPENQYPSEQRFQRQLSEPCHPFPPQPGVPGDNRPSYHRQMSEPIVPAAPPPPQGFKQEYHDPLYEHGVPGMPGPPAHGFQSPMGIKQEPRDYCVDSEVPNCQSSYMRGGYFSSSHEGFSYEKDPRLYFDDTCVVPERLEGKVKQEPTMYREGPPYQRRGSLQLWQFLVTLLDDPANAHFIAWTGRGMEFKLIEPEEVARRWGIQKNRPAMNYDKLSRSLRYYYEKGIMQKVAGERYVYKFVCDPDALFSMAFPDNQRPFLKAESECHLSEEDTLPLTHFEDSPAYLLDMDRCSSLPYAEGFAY
# Chain of ELF1 (P32519 whole entry): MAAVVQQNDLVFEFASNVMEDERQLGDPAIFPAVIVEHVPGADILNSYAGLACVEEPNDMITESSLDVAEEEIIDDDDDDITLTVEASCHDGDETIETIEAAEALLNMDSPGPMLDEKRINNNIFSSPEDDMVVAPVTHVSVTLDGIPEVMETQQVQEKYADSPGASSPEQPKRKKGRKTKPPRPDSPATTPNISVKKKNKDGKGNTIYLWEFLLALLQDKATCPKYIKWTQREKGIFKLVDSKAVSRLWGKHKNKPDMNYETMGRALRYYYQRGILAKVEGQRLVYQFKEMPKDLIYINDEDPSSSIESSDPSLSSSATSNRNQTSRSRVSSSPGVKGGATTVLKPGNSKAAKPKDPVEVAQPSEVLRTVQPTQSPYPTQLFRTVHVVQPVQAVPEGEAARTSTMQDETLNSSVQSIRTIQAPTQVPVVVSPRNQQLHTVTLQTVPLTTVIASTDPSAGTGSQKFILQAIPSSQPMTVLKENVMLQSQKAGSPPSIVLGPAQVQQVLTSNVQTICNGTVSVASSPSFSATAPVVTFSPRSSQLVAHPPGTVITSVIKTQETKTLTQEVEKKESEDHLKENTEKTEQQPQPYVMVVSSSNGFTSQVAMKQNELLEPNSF
# Chain of ETV1 (P50549 whole entry): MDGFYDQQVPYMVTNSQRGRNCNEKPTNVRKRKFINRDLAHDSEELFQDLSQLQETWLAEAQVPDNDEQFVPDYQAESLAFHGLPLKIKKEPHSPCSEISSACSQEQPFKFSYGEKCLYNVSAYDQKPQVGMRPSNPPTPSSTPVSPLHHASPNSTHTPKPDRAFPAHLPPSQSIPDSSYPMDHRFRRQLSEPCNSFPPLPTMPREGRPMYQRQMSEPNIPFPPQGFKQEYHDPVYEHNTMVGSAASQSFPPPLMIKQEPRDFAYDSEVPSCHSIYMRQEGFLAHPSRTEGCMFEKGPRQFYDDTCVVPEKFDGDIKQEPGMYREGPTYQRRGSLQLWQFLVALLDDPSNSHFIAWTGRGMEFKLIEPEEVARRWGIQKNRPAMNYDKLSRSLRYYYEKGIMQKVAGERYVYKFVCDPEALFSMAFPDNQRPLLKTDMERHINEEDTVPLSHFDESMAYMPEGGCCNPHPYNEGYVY
sequence,measurement,setting,value
CTGCCT,binding signal,[1],"1.2 fold enrichment (6-mer frequency, TF over GST control)"
same,binding signal,[2],"1.28 fold enrichment (6-mer frequency, TF over GST control)"
same,binding signal,[3],"1.33 fold enrichment (6-mer frequency, TF over GST control)"
same,binding signal,[4],"1.18 fold enrichment (6-mer frequency, TF over GST control)"
same,binding signal,[5],"1.34 fold enrichment (6-mer frequency, TF over GST control)"
same,binding signal,[6],"1.33 fold enrichment (6-mer frequency, TF over GST control)"
same,binding signal,[7],"1.27 fold enrichment (6-mer frequency, TF over GST control)"
same,binding signal,[8],"1.21 fold enrichment (6-mer frequency, TF over GST control)"
same,binding signal,[9],"1.04 fold enrichment (6-mer frequency, TF over GST control)"
same,binding signal,[10],"1.2 fold enrichment (6-mer frequency, TF over GST control)"
same,binding signal,[11],"1.18 fold enrichment (6-mer frequency, TF over GST control)"
same,binding signal,[12],"1.13 fold enrichment (6-mer frequency, TF over GST control)"
same,binding signal,[13],"1.07 fold enrichment (6-mer frequency, TF over GST control)"
same,binding signal,[14],"1.21 fold enrichment (6-mer frequency, TF over GST control)"
same,binding signal,[15],"1.14 fold enrichment (6-mer frequency, TF over GST control)"
same,binding signal,[16],"1.15 fold enrichment (6-mer frequency, TF over GST control)"
same,binding signal,[17],"1.17 fold enrichment (6-mer frequency, TF over GST control)"
same,binding signal,[18],"1.11 fold enrichment (6-mer frequency, TF over GST control)"
same,binding signal,[19],"1.24 fold enrichment (6-mer frequency, TF over GST control)"
